A short description of assay [1]: compounds altering viability of human ES cells (AID 493140).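 Also: cells exposed to compounds for four days before counting.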 As to conditions: human embryonic stem cell survival screen; stronger effect = higher value.
In assay [2] the target is Mitogen-activated protein kinase 7 (Homo sapiens) (UniProt Q13164). Kind of assay: Gal4-ERK5 driven luciferase induction – cell-based, HTS, primary screen (AID 1508626;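 active = luciferase signal above three times the same-plate solvent-only control wells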;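 also: luciferase driven by Gal4-ERK5 fusion binding five Gal4 sites before minimal TATA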). As to conditions: HeLa Gal4-ERK5 transactivation, 18 h, at 5 µM, stronger effect = higher value.
A short description of assay [3]: blockers of polyQ-driven CASP3 activation – cell-based (AID 1583). Particulars: polyglutamine-induced caspase-3 activation, cell assay; stronger effect = higher value;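 tested at 10 µM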.
Assay [4] is described as follows: yeast 75Q aggregation reduction – 75Q-TubU reporter (AID 1593). Particulars: Yeast 75Q polyglutamine aggregation reporter.
Assay [5] in a line: restoration of touch response, mutant HTT neurons – whole organism, C. elegans mechanosensory neurons, N-terminal huntingtin (AID 1599). Particulars: C. elegans polyQ-huntingtin mechanosensory neurons, stronger effect = higher value.
Assay [6] can be described thus: blockers of cytochrome c efflux from mitochondria – biochemical, purified mitochondria (AID 1603).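 Also: mouse liver mitochondria challenged with calcium chloride; signal normalized to the plate average as 100%.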 Particulars: stronger effect = lower value.
Assay [7] is described as follows: polyglutamine aggregate formation blockers (AID 1604). As to conditions: polyglutamine-induced protein aggregation inhibition assay; stronger effect = higher value; tested at 2.5 µM.
Assay [8] is described as follows: glutamate transport activators, MN-1 cells, MN-1 cell line (AID 1612).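 Also: tested at 1 µM final; 0% = mean of DMSO vehicle wells on each plate; positive means more glutamate uptake than control and negative means less.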 As to conditions: MN-1 motor neuron cells, stronger effect = higher value.
Assay [9] can be described thus: GFP-Q80 aggregate reduction, neuronal-like cells, cell-based, NGF-treated PC12, GFPQ80 (AID 1614).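 Also: lower means fewer inclusions and 0 means no inclusions at all.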 As to conditions: PC12 NGF-treated GFP-polyQ80 inclusion reduction.
Assay [10] is described as follows: 75Q-TubH aggregate inhibition, S. cerevisiae, yeast (AID 1616). As to conditions: S. cerevisiae 75Q-TubH polyglutamine aggregation suppression; stronger effect = higher value.
Assay [11] in a line: P. berghei load reduction in hepatocytes – cell-based, HepG2, luciferase luminescence, HepG2 viability, primary screen (AID 624349; in the data active = parasite load remaining mostly below about 12%, no sharp cut-off; inactive = mostly above about 10%;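 also: 100% = mean of DMSO negative control wells on the same plate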). Particulars: P. berghei liver stage in HepG2, luciferase luminescence, concentration not given here; parasite load remaining: stronger effect = lower value; viability: measured here: HepG2 viability without parasites.
The nature of assay [12]: rescue of PC12 cells from polyQ htt toxicity – LDH release (AID 1610). Particulars: PC12 mutant huntingtin toxicity, final LDH at 4 uM, stronger effect = lower value.
Assay [13] can be described thus: antimalarial activity against Dd2 strain (AID 2302;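 active = growth inhibition above 50% at the single 2 µM test dose, taken to imply half-maximal potency below 2 µM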;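 also: 0% = DMSO untreated growth and 100% = chloroquine plus artemisinin killed control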). Particulars: P. falciparum Dd2 in RBCs, LDH growth readout, 72 h; at 2 µM; stronger effect = higher value.
A short description of assay [14]: human hepatoma cell viability loss – ATP luminescence, cytotoxicity control for P. falciparum antimalarial project, primary screen (AID 2303;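 active = inhibition above 50%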;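 also: 0% = DMSO wells and 100% = digitonin-killed cells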). Particulars: HepG2 viability, 24-48 h, at 10 µM, stronger effect = higher value.
The target in assay [15] is L-lactate dehydrogenase (Plasmodium falciparum (isolate CDC / Honduras)) (UniProt Q27743). Kind of assay: PfLDH activity inhibition – cell lysate, 3D7 strain, counter-screen for P. falciparum growth inhibition project (AID 2304).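 Also: 0% = vehicle and 100% = reference inhibitor.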 As to conditions: P. falciparum 3D7 crude extract, LDH APAD/NBT absorbance; at 2 µM; stronger effect = higher value.
A short description of assay [16]: inhibition of 3D7 malaria parasite growth – strain 3D7 (AID 2306).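 Also: 0% = DMSO wells and 100% = chloroquine plus artemisinin control wells.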 Particulars: P. falciparum 3D7 erythrocytic growth, LDH absorbance, 72 h; at 2 µM; stronger effect = higher value.
A short description of assay [17]: compounds altering circadian rhythm period length – cell-based, LOPAC library, luminescence reporter (AID 2774).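 Also: values are relative to mean of DMSO wells on each plate.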 Particulars: circadian reporter cells, at 7 µM, actives lie on both sides.
Assay [18] can be described thus: galactose survival enhancers in mitochondrial complex I cybrids – cell-based, galactose medium, ATP luminescence, primary screen (AID 1645843;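 active = z-score of at least 1.8 in each of two replicates, scored against plate mean and spread of sample wells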;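 also: positive z means more ATP and so rescue of galactose-driven cybrid death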). As to conditions: complex I mutant cybrid cells, 72 h, stronger effect = higher value.

The structures appear in SMILES notation. “And” between values parts separate entries of the source, which are not always exact repeats. Equal values may be shown once. Results filed as inconclusive are left out. For part of these data: Measured potencies and affinities stand elsewhere. The source made the active and inactive calls. Unless noted, no rule for the calls is given here.

L-lactate dehydrogenase (Plasmodium falciparum (isolate CDC / Honduras)), sequence (Q27743 whole entry, looked up): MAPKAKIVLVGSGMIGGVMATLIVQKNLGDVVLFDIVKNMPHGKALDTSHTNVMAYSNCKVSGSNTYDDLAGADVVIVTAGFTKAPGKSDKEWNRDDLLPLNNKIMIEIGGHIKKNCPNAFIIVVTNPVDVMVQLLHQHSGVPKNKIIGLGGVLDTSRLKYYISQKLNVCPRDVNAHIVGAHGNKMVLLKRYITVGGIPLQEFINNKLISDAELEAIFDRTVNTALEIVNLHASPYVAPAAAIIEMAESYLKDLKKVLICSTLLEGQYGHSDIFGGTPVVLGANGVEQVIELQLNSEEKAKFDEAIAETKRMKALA
Mitogen-activated protein kinase 7 (Homo sapiens), sequence (Q13164 whole entry, looked up, the tested form may be a part): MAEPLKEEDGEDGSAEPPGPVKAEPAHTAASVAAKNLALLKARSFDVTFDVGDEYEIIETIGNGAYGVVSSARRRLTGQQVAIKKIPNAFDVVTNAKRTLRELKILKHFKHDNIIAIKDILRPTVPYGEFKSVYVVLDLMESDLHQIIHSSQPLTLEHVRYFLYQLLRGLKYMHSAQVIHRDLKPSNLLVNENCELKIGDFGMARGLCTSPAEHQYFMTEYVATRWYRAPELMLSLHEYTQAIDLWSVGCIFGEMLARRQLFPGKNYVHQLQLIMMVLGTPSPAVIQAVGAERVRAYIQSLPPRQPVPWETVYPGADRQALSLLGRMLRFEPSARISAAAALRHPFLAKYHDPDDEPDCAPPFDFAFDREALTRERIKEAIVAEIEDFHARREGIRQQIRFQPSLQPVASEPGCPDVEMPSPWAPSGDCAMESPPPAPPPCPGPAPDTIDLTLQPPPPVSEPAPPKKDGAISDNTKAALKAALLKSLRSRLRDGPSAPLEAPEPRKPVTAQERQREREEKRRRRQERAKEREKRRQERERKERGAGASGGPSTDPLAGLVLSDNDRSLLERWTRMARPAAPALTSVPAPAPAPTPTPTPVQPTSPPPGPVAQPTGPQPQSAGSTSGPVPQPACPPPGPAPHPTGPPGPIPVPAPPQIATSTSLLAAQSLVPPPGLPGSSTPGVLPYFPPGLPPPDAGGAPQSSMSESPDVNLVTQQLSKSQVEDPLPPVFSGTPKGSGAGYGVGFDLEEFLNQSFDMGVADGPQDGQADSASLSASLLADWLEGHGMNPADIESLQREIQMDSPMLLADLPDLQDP

With `O=c1ccc2cc(O[C@@H]3OC(CO)[C@@H](O)[C@@H](O)C3O)c(O)cc2o1` (some centres not stated), the survival in [1] was 4.42 (inactive). The luciferase signal in assay [2] was 48 AU (inactive).
Take `CN1CC[C@]23c4c5ccc(O)c4O[C@H]2[C@H](O)C=CC3[C@H]1C5` (some centres not stated): the inhibition in [3] came to 2.86%. Also, the score in [4] turned out to be 1.09. This molecule gave a rescue above control in assay [5] of -1.93. In assay [6], the cytochrome c release ratio came to 1.03. Further, the inhibition of aggregation in assay [7] was 32%. Also, the glutamate uptake change in [8] was 6.58%. In [9], this molecule came in with an inclusion score of 2. In [10], this molecule showed an aggregation suppression score of 1.13.
In the case of `NCCC(O)C(=O)N[C@@H]1C[C@H](N)[C@@H](O[C@H]2O[C@H](CN)[C@@H](O)[C@H](O)[C@H]2N)[C@H](OC2O[C@H](CO)[C@H](O)[C@H]2O)[C@H]1O` (some centres not stated), the inhibition in assay [3] came to 5.62%. Further, the score in [4] amounted to 1.4. The rescue above control in [5] was 9.62. Besides, the cytochrome c release ratio in [6] was determined as 1.37. In [7], the inhibition of aggregation was determined as 83.3%. Moreover, the glutamate uptake change in assay [8] was determined as 13.4%. For the same molecule, the inclusion score in assay [9] stood at 2. In assay [10], this molecule had an aggregation suppression score of 1.55.
Take `CC[C@H]1C(=O)OC[C@@H]1Cc1cncn1C`: in assay [11], the parasite load remaining was 76.7% (inactive) and the viability is 70.2%. Moreover, in [2], the luciferase signal was 84 AU (inactive).
For the molecule `CCOC(=O)C1(c2ccccc2)CCN(C)CC1`, the inhibition in assay [3] was found to be 15%. This molecule showed a score in [4] of 1.03. The rescue above control in assay [5] is 5.54. For the same molecule, the cytochrome c release ratio in [6] was 0.93. In addition, the inhibition of aggregation in [7] amounted to 7.48%. For the same molecule, in [8], the glutamate uptake change was found to be 5.98%. The same molecule yielded an inclusion score in assay [9] of 2. In assay [10], this molecule yielded an aggregation suppression score of 1.14.
Turning to `COC(=O)C1C(OC(=O)c2ccccc2)CC2CCC1N2C` (configuration not stated), the inhibition in assay [3] is -2.13%. In assay [4], this molecule returned a score of 1.1. In addition, the rescue above control in assay [5] is -9. Further, the cytochrome c release ratio in assay [6] was determined as 0.85. Besides, the inhibition of aggregation in assay [7] came to 32%. Moreover, the glutamate uptake change in [8] is -26.1%. The inclusion score in assay [9] worked out at 2. For the same molecule, in [10], the aggregation suppression score was 1.26.
`CNC(C)Cc1ccc2c(c1)OCO2` (configuration not stated): the inhibition in assay [3] was -3.07%. Also, the score in assay [4] turned out to be 0.95. In addition, in assay [5], the rescue above control was -0.64. The cytochrome c release ratio in [6] amounted to 0.84. For the same molecule, in assay [7], the inhibition of aggregation stood at 0.68%. Besides, the glutamate uptake change in assay [8] was -3.54%. Moreover, in assay [9], the inclusion score came to 2. Also, in [10], the aggregation suppression score came out at 1.38.
Turning to `COC12CC[C@@]3(C[C@@H]1C(C)(O)C(C)(C)C)[C@H]1Cc4ccc(O)c5c4[C@@]3(CCN1CC1CC1)[C@H]2O5` (some centres not stated), the inhibition in assay [3] amounted to 26.4%. The same molecule showed a score in assay [4] of 1.52. Further, the rescue above control in [5] was 5.39. In addition, the cytochrome c release ratio in assay [6] amounted to 1.25. Moreover, in assay [7], the inhibition of aggregation was -0.68%. In addition, in assay [12], the normalised LDH release was determined as 1.01. Further, in assay [8], the glutamate uptake change is -3.06%. This molecule also came in with an aggregation suppression score in assay [10] of 1.02.
As for `CC[C@H]1C(=O)OC[C@@H]1Cc1cccn1C`, in assay [3], the inhibition was -1.44%. In assay [4], the score came out at 1.44. The molecule also showed a rescue above control in assay [5] of 2.37. Besides, the cytochrome c release ratio in [6] is 0.94. Besides, the inhibition of aggregation in [7] stood at 42.5%. Moreover, the glutamate uptake change in [8] was determined as 10.3%. The molecule further showed an inclusion score in [9] of 2. Besides, the aggregation suppression score in [10] worked out at 1.24.
Consider `C#CCOc1ccc(CC(C)NCC(O)c2cccc(C(F)(F)F)c2)cc1` (configuration not stated), for which the growth inhibition in assay [13] was 74% (active) and 84% (active); in assay [16], 90% (active) and 93% (active). Besides, the inhibition was 5% (inactive) and 28% (inactive) in assay [14]; 1% (inactive) and -2% (inactive) in assay [15].
For `C=CCN1CCC2(C)c3cc(O)ccc3CC1C2C` (configuration not stated), in [17], the period change was -0.18 h (inactive).
Consider `O=c1c2cc(F)ccc2ncn1Cc1cn2ccccc2n1`, for which, in [18], the z-score is 0.245 (inactive).
As to `C[C@]12CC[C@@H](O)CC1CC[C@@H]1[C@@H]2CC[C@]2(C)C(=O)CC[C@@H]12` (some centres not stated), the period change in assay [17] is 0.105 h (inactive).
Regarding `COC(=O)/C=C/c1ccc(CC(C)NCC(O)c2cccc(C(F)(F)F)c2)cc1` (configuration not stated), the growth inhibition in assay [13] was 96% (active); in assay [16], 97% (active). For the same molecule, the inhibition was 16% (inactive) in assay [14] and 0% (inactive) in assay [15].

These data come from PubChem BioAssay.
